Each structure is given as a SMILES string.

The target of assay [1] is MAP kinase-activated protein kinase 2 (Homo sapiens) (UniProt P49137). The settings on record: at 10 µM.
Assay [2] concerns the target MAP kinase-activated protein kinase 3 (Homo sapiens) (UniProt Q16644). To be noted: at 10 µM.
The target in assay [3] is Serine/threonine-protein kinase MARK1 (Homo sapiens) (UniProt Q9P0L2). The settings on record: at 1 µM.
Assay [4] has the same target. To be noted: at 10 µM.
Assay [5] has as its target Dual specificity mitogen-activated protein kinase kinase 1 (Homo sapiens) (UniProt Q02750). To be noted: at 1 µM.
Assay [6] has the same target. The settings on record: at 10 µM.
Assay [7] deals with Maternal embryonic leucine zipper kinase (Homo sapiens) (UniProt Q14680). The settings on record: at 1 µM.
Maternal embryonic leucine zipper kinase (Homo sapiens), sequence (Q14680 whole entry, looked up): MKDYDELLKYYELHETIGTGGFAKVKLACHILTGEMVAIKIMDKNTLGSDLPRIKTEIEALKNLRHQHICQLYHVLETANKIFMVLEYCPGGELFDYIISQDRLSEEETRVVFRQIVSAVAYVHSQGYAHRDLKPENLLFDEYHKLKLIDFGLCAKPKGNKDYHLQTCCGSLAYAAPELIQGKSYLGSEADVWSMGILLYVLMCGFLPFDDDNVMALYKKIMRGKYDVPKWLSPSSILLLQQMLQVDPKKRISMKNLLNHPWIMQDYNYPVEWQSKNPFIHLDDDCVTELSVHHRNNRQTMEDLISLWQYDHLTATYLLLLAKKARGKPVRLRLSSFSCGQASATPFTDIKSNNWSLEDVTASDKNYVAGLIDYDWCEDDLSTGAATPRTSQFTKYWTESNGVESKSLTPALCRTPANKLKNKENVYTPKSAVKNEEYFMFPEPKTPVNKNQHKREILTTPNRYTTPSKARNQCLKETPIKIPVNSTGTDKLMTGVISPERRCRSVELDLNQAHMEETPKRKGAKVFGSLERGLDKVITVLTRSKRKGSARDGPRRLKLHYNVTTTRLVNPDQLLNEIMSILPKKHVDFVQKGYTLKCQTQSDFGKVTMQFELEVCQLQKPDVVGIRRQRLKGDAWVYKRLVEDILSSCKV
The target is the same in assay [8]. The settings on record: at 10 µM.
In assay [9] the target is Misshapen-like kinase 1 (Homo sapiens) (UniProt Q8N4C8). The settings on record: at 1 µM.
Assay [10] shares this target. The settings on record: at 10 µM.
In assay [11] the target is T1, Dual specificity mitogen-activated protein kinase kinase 6 (Homo sapiens) (UniProt P52564).
T1 sequence (whole entry): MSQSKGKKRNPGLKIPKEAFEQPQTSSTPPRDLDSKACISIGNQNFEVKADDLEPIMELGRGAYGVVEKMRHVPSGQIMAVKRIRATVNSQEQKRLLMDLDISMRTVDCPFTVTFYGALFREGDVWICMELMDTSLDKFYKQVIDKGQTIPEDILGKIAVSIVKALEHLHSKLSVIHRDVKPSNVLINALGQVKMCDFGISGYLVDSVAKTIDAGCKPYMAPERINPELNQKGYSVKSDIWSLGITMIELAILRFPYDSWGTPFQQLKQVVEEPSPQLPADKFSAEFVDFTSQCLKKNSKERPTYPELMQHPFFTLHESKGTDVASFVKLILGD
The settings on record: at 1 µM.

Assay [12] addresses T1, Dual specificity mitogen-activated protein kinase kinase 6 (Homo sapiens). The settings on record: at 10 µM.
The target in assay [13] is T2, Dual specificity mitogen-activated protein kinase kinase 7 (Homo sapiens) (UniProt O14733).
T2 sequence (whole entry): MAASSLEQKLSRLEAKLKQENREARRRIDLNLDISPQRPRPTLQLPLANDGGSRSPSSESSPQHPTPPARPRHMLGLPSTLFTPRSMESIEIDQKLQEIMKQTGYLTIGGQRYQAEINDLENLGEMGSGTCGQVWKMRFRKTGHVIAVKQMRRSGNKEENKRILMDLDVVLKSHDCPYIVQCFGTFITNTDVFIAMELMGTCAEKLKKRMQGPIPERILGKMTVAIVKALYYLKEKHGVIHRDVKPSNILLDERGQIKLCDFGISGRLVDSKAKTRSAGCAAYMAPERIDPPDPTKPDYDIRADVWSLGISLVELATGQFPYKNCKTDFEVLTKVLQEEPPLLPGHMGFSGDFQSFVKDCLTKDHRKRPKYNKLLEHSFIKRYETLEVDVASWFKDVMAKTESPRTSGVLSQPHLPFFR
The settings on record: at 1 µM.

Assay [14] concerns the target T2, Dual specificity mitogen-activated protein kinase kinase 7 (Homo sapiens). The settings on record: at 10 µM.
Assay [15] has as its target Myosin light chain kinase, smooth muscle (Homo sapiens) (UniProt Q15746). The settings on record: at 1 µM.
The target is the same in assay [16]. The settings on record: at 10 µM.
The target of assay [17] is Mitogen-activated protein kinase kinase kinase 9 (Homo sapiens) (UniProt P80192). The settings on record: at 1 µM.
Mitogen-activated protein kinase kinase kinase 9 (Homo sapiens), sequence (P80192 whole entry, looked up): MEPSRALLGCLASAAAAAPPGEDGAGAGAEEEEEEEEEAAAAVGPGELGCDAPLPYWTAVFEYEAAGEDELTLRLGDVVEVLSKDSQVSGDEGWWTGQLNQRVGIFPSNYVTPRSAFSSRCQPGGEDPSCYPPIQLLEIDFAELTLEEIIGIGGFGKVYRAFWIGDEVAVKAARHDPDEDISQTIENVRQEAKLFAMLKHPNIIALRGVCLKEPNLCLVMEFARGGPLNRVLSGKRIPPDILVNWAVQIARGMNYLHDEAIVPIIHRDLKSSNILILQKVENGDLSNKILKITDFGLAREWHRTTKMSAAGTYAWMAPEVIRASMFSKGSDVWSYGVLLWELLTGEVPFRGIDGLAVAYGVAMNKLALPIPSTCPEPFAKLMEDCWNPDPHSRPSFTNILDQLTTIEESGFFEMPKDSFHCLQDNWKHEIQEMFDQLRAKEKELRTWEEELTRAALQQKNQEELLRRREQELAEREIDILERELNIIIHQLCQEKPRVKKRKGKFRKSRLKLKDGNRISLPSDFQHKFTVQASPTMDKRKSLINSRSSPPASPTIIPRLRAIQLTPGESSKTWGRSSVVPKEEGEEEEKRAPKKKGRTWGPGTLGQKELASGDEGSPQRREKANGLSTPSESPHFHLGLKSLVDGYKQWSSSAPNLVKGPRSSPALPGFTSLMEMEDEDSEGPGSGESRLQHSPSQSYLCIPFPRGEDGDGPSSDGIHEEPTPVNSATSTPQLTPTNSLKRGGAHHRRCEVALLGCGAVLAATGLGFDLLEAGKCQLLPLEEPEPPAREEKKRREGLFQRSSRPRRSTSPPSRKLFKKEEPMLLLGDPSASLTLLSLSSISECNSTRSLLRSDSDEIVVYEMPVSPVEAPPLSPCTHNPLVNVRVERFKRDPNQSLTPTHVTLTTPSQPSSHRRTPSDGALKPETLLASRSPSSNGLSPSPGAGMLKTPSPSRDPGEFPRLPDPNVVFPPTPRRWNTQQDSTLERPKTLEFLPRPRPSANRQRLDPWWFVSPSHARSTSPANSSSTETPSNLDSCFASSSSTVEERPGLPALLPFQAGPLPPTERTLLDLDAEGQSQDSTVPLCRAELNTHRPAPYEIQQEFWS
For assay [18] the target is unchanged. The settings on record: at 10 µM.
Assay [19] has as its target Serine/threonine-protein kinase MRCK alpha (Homo sapiens) (UniProt Q5VT25). The settings on record: at 1 µM.
For assay [20] the target is unchanged. To be noted: at 10 µM.

Myosin light chain kinase, smooth muscle (Homo sapiens), sequence (Q15746 whole entry): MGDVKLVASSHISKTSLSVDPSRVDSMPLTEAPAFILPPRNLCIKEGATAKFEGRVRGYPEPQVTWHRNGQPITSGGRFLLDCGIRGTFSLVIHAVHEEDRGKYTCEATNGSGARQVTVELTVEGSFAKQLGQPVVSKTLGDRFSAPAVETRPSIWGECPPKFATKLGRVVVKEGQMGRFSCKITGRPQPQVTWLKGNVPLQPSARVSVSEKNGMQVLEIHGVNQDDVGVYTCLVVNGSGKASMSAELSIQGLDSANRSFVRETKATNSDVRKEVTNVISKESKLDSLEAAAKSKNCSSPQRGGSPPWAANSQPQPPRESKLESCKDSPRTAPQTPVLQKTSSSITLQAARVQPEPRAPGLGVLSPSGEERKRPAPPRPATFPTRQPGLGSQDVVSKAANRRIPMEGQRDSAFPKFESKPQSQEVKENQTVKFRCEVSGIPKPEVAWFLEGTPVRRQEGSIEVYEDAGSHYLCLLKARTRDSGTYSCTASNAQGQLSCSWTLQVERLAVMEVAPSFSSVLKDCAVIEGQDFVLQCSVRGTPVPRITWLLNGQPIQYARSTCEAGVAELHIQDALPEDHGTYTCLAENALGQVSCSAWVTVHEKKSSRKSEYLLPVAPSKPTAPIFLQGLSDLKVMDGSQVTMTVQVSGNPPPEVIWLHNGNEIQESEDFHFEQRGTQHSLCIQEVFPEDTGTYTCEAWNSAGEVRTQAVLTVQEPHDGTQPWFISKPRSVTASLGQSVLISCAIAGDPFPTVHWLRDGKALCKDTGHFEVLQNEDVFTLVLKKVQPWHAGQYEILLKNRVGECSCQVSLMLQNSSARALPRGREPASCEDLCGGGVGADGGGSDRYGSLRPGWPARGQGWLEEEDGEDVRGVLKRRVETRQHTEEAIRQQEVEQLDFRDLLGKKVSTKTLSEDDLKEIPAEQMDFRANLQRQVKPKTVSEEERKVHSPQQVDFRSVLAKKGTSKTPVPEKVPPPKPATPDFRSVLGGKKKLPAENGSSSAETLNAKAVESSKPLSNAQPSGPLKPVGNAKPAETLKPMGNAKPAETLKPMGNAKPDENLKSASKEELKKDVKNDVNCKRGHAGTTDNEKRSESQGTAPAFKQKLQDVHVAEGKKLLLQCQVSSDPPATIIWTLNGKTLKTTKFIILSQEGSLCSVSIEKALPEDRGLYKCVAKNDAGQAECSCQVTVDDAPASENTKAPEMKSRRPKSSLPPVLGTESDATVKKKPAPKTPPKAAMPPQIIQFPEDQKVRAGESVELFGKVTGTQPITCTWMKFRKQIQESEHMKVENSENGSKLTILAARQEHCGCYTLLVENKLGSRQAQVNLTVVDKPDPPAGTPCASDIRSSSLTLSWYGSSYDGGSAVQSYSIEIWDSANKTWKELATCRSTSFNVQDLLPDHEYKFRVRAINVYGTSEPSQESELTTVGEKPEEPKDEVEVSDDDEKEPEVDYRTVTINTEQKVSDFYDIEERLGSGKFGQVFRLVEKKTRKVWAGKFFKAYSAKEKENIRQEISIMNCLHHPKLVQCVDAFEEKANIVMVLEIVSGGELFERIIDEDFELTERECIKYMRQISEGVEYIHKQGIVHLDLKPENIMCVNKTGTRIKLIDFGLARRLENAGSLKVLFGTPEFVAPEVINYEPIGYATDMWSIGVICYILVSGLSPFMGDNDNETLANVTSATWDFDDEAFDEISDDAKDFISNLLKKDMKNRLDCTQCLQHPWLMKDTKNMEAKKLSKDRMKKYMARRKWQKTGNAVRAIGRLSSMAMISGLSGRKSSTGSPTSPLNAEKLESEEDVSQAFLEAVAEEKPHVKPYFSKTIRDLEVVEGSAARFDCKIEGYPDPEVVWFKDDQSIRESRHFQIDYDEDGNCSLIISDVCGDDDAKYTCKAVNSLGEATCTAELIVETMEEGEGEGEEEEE
MAP kinase-activated protein kinase 3 (Homo sapiens), sequence (Q16644 whole entry, looked up): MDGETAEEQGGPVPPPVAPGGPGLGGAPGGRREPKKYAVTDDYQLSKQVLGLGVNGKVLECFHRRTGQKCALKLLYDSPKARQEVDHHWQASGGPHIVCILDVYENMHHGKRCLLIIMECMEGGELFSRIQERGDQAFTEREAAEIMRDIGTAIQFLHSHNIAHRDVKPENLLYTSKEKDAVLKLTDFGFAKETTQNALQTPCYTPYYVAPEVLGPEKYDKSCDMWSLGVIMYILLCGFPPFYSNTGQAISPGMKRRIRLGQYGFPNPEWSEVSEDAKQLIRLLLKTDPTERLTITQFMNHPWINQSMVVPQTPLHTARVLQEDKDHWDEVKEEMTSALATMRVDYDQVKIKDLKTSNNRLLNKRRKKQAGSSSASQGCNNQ
MAP kinase-activated protein kinase 2 (Homo sapiens), sequence (P49137 whole entry, looked up): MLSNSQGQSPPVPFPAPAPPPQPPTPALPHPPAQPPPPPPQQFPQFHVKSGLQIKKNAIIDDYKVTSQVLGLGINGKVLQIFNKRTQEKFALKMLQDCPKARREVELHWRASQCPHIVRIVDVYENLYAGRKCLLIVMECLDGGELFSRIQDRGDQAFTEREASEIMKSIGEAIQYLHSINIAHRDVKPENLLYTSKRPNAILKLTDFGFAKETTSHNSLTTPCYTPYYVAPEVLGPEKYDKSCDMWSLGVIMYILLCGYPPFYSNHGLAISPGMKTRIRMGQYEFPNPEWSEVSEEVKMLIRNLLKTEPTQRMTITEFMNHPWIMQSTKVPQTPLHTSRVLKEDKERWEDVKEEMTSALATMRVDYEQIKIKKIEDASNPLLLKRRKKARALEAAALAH
Dual specificity mitogen-activated protein kinase kinase 1 (Homo sapiens), sequence (Q02750 whole entry): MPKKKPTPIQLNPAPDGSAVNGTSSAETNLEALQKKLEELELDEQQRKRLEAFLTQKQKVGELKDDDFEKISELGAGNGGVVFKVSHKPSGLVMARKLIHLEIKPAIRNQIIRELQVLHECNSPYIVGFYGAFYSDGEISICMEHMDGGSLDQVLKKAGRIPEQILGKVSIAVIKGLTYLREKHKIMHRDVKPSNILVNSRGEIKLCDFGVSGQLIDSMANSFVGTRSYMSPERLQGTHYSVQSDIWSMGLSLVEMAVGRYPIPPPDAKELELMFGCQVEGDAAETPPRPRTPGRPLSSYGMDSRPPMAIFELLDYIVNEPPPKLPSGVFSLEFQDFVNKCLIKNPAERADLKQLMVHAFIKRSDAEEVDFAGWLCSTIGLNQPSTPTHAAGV

Consider `Cn1cnc2cc3c(Nc4cccc(Br)c4)ncnc3cc21`, for which the residual activity turned out to be 94% in [1]; 87% in [2]; 102% in assay [3]; 94% in assay [4]; 91% in assay [5]; 88% in assay [6]. Further, the residual activity in assay [7] stood at 92%; in [8] it was 103%; in [9], 103%; in assay [10], 75%; in [11], 83%; in assay [12] it was 74%. For the same compound, the residual activity in assay [13] came out at 96%; in assay [14], 74%; in assay [15], 74%; in assay [16] it was 94%; in assay [17], 64%; in assay [18], 40%. Further, the residual activity was 105% in assay [19] and 87% in [20].

In the case of `Ic1cccc(CSc2nnc(-c3ccncc3)o2)c1`, the residual activity in assay [1] is 67%; in [2], 82%; in [3], 4%; in assay [4], 5%; in [5], 69%; in assay [6], 77%. Moreover, the residual activity stood at 24% in assay [7]; 13% in assay [8]; 98% in [9]; 95% in assay [10]; 100% in [11]; 77% in assay [12]. The residual activity turned out to be 70% in assay [13]; 94% in assay [14]; 84% in assay [15]; 68% in assay [16]; 90% in assay [17]; 88% in assay [18]. In addition, the residual activity in assay [19] is 123%; in [20], 87%.

For the compound `O=C1NC(=O)/C(=C/c2ccc3c(c2)OC(F)(F)O3)S1`, the residual activity was determined as 87% in assay [1]; 81% in assay [2]; 100% in assay [3]; 76% in [4]; 114% in assay [5]; 109% in [6]. In addition, the residual activity is 114% in assay [7]; 82% in assay [8]; 85% in [9]; 73% in assay [10]; 72% in assay [11]; 93% in [12]. Besides, the residual activity in assay [13] stood at 96%; in assay [14] it was 99%; in [15], 77%; in assay [16], 72%; in assay [17], 96%; in [18] it was 99%. The residual activity in [19] came to 112%; in assay [20] it was 104%.

`Oc1n[nH]c2nnc(-c3c(-c4ccccc4)nn4ccccc34)cc12`: the residual activity in assay [1] stood at 90%; in assay [2] it was 86%; in assay [3], 75%; in [4] it was 76%; in [5] it was 104%; in assay [6] it was 109%. Also, the residual activity in assay [7] came out at 53%; in assay [8], 36%; in [9], 105%; in assay [10], 92%; in assay [11], 126%; in [12], 89%. Besides, the residual activity in [13] was 95%; in [14], 101%; in assay [15], 84%; in [16], 52%; in [17], 89%; in [18], 48%. In addition, the residual activity in assay [19] came out at 94%; in assay [20] it was 79%.

For `CC(=O)O/N=C1\C(=C2\C(=O)Nc3cc(Br)ccc32)Nc2ccccc21`, the residual activity came out at 93% in assay [1]; 90% in assay [2]; 77% in assay [3]; 39% in assay [4]; 98% in [5]; 113% in assay [6]. Also, the residual activity in assay [7] is 69%; in assay [8] it was 52%; in assay [9], 103%; in [10] it was 86%; in [11], 96%; in assay [12] it was 76%. Besides, the residual activity in [13] came out at 83%; in [14], 105%; in assay [15] it was 90%; in [16] it was 71%; in [17], 55%; in [18], 16%. The residual activity was determined as 93% in assay [19] and 101% in assay [20].

`COc1cccc(-c2cc(=O)c3ccccc3o2)c1N`: the residual activity in assay [1] was determined as 78%; in [2], 97%; in assay [3] it was 87%; in assay [4] it was 85%; in assay [5], 103%; in assay [6] it was 111%. In addition, the residual activity in assay [7] turned out to be 109%; in [8] it was 113%; in assay [9] it was 98%; in assay [10], 96%; in [11] it was 138%; in assay [12], 77%. Moreover, the residual activity in [13] is 106%; in assay [14], 84%; in [15], 107%; in assay [16] it was 77%; in [17], 111%; in assay [18] it was 96%. The values for the residual activity in assay [19] and in assay [20] were 118% and 96%, respectively.

As to `CNc1cc2c(Nc3cccc(Br)c3)ncnc2cn1`, the residual activity in assay [1] is 112%; in assay [2], 99%; in [3] it was 88%; in [4], 73%; in assay [5], 84%; in assay [6] it was 53%. Besides, the residual activity came out at 109% in assay [7]; 112% in [8]; 92% in assay [9]; 87% in assay [10]; 72% in assay [11]; 79% in assay [12]. In addition, the residual activity in [13] was found to be 100%; in assay [14], 93%; in assay [15], 55%; in assay [16], 49%; in [17], 68%; in assay [18], 53%. Further, the figures for the residual activity in assay [19] and in assay [20] were 98% and 101%, respectively.

Values taken from ChEMBL document CHEMBL2218924, “A broad activity screen in support of a chemogenomic map for kinase signalling research and drug discovery” (Biochem J, 2013).
